± gives the standard deviation.
Experiments:
Conditions in all cases: modulator concentration 10 µM
[1] = test system: RAW-Dual (murine macrophage reporter line); experiment: NF-kB reporter (SEAP) activity fold change vs agonist alone; higher = enhanced NF-kB activity
Outline: (§1)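 Compound reached 10 μM final in each well by pin transfer, onto RAW-Dual murine macrophage reporter cells seeded at 50 000 per well in 384-well plates. After 1 hour at 37 °C, the cells were stimulated overnight with a PRR agonist. SEAP in the supernatant was read with QUANTI-Blue at 620 nm absorbance for NF-κB, and Lucia luciferase was read with QUANTI-Luc luminescence for IRF. Each signal was turned into fold change against the mean agonist-only control on the same plate, and two replicate plates were averaged with propagated errors.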

[2] = test system: RAW-Dual (murine macrophage reporter line); experiment: IRF reporter (Lucia luciferase) activity fold change vs agonist alone; higher = enhanced IRF activity
Outline: as §1

[3] = test system: RAW-Dual (murine macrophage reporter line); experiment: viability score (confluency relative to resting cells, overnight) (fraction); higher = more viable, active = viable (0.7 or more)
Outline: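 RAW-Dual macrophages in 384-well plates were treated overnight with compound at 10 μM final. IncuCyte imaging recorded confluency, and IncuCyte software built two confluency masks across every imaged well. The viability score expresses confluency relative to resting cells and was judged against a cutoff, which a compound met only if both masks exceeded 70% of resting cells.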

[4] = agonist: CpG ODN 1826 0.5 ug/mL

SMILES | NF-kB reporter [1, 4] | NF-kB reporter ([1]; agonist: LPS 0.1 ug/mL) | NF-kB reporter ([1]; agonist: MPLA […]) | IRF reporter ([2]; agonist: 3'3'-cGAMP 10 ug/mL) | IRF reporter ([2]; agonist: LPS 0.1 ug/mL) | IRF reporter ([2]; agonist: MPLA […]) | viability score [3]
O=C(Oc1ccc2ccccc2c1)c1ccccc1 | 0.981 ± 0.055 | 1.06 ± 0.11 | 1.04 ± 0.066 | 0.906 ± 0.06 | 1.27 ± 0.12 | 1.12 ± 0.11 | 0.975 (active)
CCOC(=O)C1=C(C)NC(C)=C(C(=O)OCC)C1c1ccc(OC)cc1OC | 1.01 ± 0.21 | 1.27 ± 0.12 | 1.16 ± 0.18 | 1.01 ± 0.033 | 1 ± 0.24 | 1.25 ± 0.24 | 1 (active)
CCN1CCN(CC(O)COc2ccc(C(C)(C)C)cc2C(C)(C)C)CC1.Cl.Cl (centres undefined) | 0.72 ± 0.12 | 0.999 ± 0.08 | 2.1 ± 0.29 | 0.96 ± 0.052 | 1.24 ± 0.14 | 2.24 ± 0.24 | 0.25 (inactive)
CCCNCC(O)COc1ccccc1C(=O)CCc1ccccc1 (centres undefined) | 0.639 ± 0.086 | 0.988 ± 0.098 | 1.21 ± 0.066 | 0.989 ± 0.07 | 0.948 ± 0.095 | 0.869 ± 0.16 | 0.826 (active)
O=C(CCCn1nc(-c2ccc(F)cc2)ccc1=O)Nc1ccc(C(F)(F)F)cc1 | 0.89 ± 0.097 | 0.97 ± 0.055 | 1.05 ± 0.038 | 0.346 ± 0.038 | 1.01 ± 0.041 | 0.748 ± 0.15 | 0.99 (active)
O=C(OCCN1CCOCC1)c1ccc(O)cc1O | 1.21 ± 0.12 | 1.06 ± 0.1 | 1.06 ± 0.056 | 1.05 ± 0.14 | 0.972 ± 0.044 | 0.856 ± 0.076 | 0.999 (active)
CN[C@H]1CC[C@@H](c2ccc(Cl)c(Cl)c2)c2ccccc21.Cl | 0.407 ± 0.039 | 0.757 ± 0.049 | 1.49 ± 0.14 | 1.18 ± 0.1 | 1.27 ± 0.084 | 1.97 ± 0.23 | 0.258 (inactive)
NC(=O)c1ncn(C2OC(CO)C(O)C2O)n1 (centres undefined) | 1.17 ± 0.089 | 1.16 ± 0.058 | 1.04 ± 0.03 | 1.02 ± 0.075 | 0.951 ± 0.11 | 0.922 ± 0.072 | 0.999 (active)
CC(C)(C)c1cc(C(=O)Oc2cccc3cccnc23)cc(C(C)(C)C)c1 | 0.895 ± 0.05 | 0.976 ± 0.06 | 0.923 ± 0.064 | 0.938 ± 0.034 | 1.25 ± 0.097 | 1.23 ± 0.12 | 1 (active)
CC(C)CC(C(=O)Nc1ccc(Cl)cc1)N1C(=O)c2ccccc2C1=O (centres undefined) | 1.01 ± 0.17 | 0.982 ± 0.085 | 0.938 ± 0.089 | 0.988 ± 0.053 | 1.15 ± 0.21 | 1.21 ± 0.2 | 0.6 (inactive)
COc1cccc(CC(=O)Nc2ccc(CC(=O)N3CCC(O)CC3)cc2)c1 | 1.07 ± 0.35 | 1.06 ± 0.091 | 1.06 ± 0.074 | 0.884 ± 0.03 | 1.1 ± 0.13 | 1.37 ± 0.19 | 0.945 (active)
O=C(CCCC(=O)Nc1ccc(Cl)c(Cl)c1)Nc1ccc(Cl)c(Cl)c1 | 0.964 ± 0.076 | 1.02 ± 0.062 | 0.914 ± 0.068 | 0.963 ± 0.029 | 1.41 ± 0.13 | 1.13 ± 0.14 | 1.01 (active)
COC(CNC(=O)c1cc2ccccc2[nH]1)c1ccc(Cl)s1 (centres undefined) | 0.989 ± 0.23 | 1.06 ± 0.081 | 1.12 ± 0.11 | 0.917 ± 0.045 | 1.26 ± 0.14 | 1.48 ± 0.19 | 0.882 (active)
CCC(C)C(=O)OC1CC(C)C=C2C=CC(C)C(CCC3CC(O)CC(=O)O3)C21 (centres undefined) | 1.33 ± 0.32 | 1 ± 0.061 | 1.06 ± 0.13 | 0.919 ± 0.031 | 1.19 ± 0.19 | 1.1 ± 0.16 | 1 (active)
Cn1c2c(c3ccccc31)CCCC2NC=O (centres undefined) | 0.787 ± 0.061 | 0.931 ± 0.06 | 1.03 ± 0.09 | 0.93 ± 0.042 | 1.36 ± 0.082 | 1.44 ± 0.14 | 1 (active)
CCC(C)C(=O)OC1CCC=C2C=CC(C)C(CCC3CC(O)CC(=O)O3)C21 (centres undefined) | 0.946 ± 0.11 | 0.83 ± 0.061 | 1 ± 0.094 | 0.941 ± 0.046 | 1.24 ± 0.23 | 1.33 ± 0.32 | 1.05 (active)
NS(=O)(=O)c1ccc2c(c1)CCCC2 | 0.512 ± 0.11 | 0.806 ± 0.22 | 0.661 ± 0.15 | 0.932 ± 0.057 | 0.925 ± 0.073 | 0.957 ± 0.3 | 0.863 (active)
Cc1ccccc1N=Nc1ccc(NC(=O)c2ccnn2C)c(C)c1 | 1.12 ± 0.21 | 1.06 ± 0.086 | 0.946 ± 0.077 | 0.98 ± 0.039 | 1.21 ± 0.15 | 1.25 ± 0.21 | 1.01 (active)
CC(C)(Oc1ccc(Cl)cc1)C(=O)Nc1cnoc1 | 1.05 ± 0.097 | 1.09 ± 0.082 | 1.08 ± 0.098 | 0.982 ± 0.037 | 1.03 ± 0.063 | 1.04 ± 0.17 | 0.979 (active)
COc1ccc(C=NNc2nc(Nc3ccc(C)cc3Br)nc(N3CCOCC3)n2)c(OC)c1 | 0.238 ± 0.024 | 1.13 ± 0.13 | 1.84 ± 0.18 | 0.649 ± 0.067 | 1.67 ± 0.23 | 2.01 ± 0.27 | 1.05 (active)
CC(Cc1ccc(O)c(O)c1)(NN)C(=O)O (centres undefined) | 0.957 ± 0.083 | 0.979 ± 0.076 | 0.877 ± 0.083 | 0.952 ± 0.03 | 1.24 ± 0.15 | 1.38 ± 0.18 | 1 (active)
CCOc1nc2cccc(C(=O)O)c2n1Cc1ccc(-c2ccccc2-c2nc(=O)o[nH]2)cc1 | 1.29 ± 0.17 | 1.14 ± 0.32 | 1.12 ± 0.073 | 0.886 ± 0.042 | 1.41 ± 0.38 | 1.31 ± 0.12 | 1 (active)
O=C(O[C@@H]1C[C@@H]2C[C@@H]3C[C@H](C1)N2CC3=O)c1c[nH]c2ccccc12 [Prestw-1510] | 0.575 ± 0.048 | 0.718 ± 0.056 | 0.697 ± 0.043 | 0.931 ± 0.04 | 0.958 ± 0.055 | 0.958 ± 0.18 | 1 (active)
Cc1ccc(S(=O)(=O)n2cnc3ccccc32)cc1C | 0.594 ± 0.066 | 1.11 ± 0.065 | 1.07 ± 0.064 | 1.12 ± 0.042 | 1.37 ± 0.12 | 1.06 ± 0.07 | 0.988 (active)
Fc1ccc(CN2CCc3c([nH]c4ccccc34)C2)c(F)c1 | 0.636 ± 0.051 | 0.378 ± 0.05 | 0.62 ± 0.082 | 0.909 ± 0.029 | 1.32 ± 0.2 | 1.21 ± 0.16 | 0.212 (inactive)
Br.CC(=O)c1cccc(Nc2nc(-c3c(C)nc4cc(C)ccn34)cs2)c1 | 0.774 ± 0.051 | 1.16 ± 0.087 | 1.62 ± 0.095 | 0.691 ± 0.13 | 1.17 ± 0.06 | 2.65 ± 0.53 | 0.25 (inactive)
COC1CCN(C2CCN(S(=O)(=O)c3ccccc3)CC2)CC1 | 0.839 ± 0.077 | 1.01 ± 0.082 | 0.977 ± 0.062 | 0.981 ± 0.065 | 1.08 ± 0.14 | 1.03 ± 0.23 | 1.01 (active)

— the supplement of paper PMC10646978
